Data from PubChem BioAssay.
Unmarked numbers belong to inactive results. Calls of active or inactive are those of the source.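 The calls were made as follows, unless noted: active = mean inhibition above 46.68%, the untreated control wells mean plus 3 SD; inactive = the rest.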

Key:
[1] = target: Nuclear receptor coactivator 1 (Homo sapiens) (UniProt Q15788); test: NCOA1 GAL4-fusion reporter inhibition – cell-based, luminescence, quadruplicate, confirmation (AID 588820); settings: HEK293 GAL4-SRC1 luciferase reporter, at 3.6 µM, active compounds read high;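 also: 0% = DMSO wells and 100% = gossypol 36 µM treated wells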
[2] = repression of VP16-driven luciferase reporter – cell-based, luminescence, high throughput, counter-screen for SRC1 inhibitor project (AID 588824; in the data active = inhibition above about 25%); settings: cell-based VP16 transactivation luciferase luminescence; at 3.6 µM; active compounds read high

Chain of Nuclear receptor coactivator 1 (Homo sapiens) (Q15788 whole entry, looked up, the tested form may be a part): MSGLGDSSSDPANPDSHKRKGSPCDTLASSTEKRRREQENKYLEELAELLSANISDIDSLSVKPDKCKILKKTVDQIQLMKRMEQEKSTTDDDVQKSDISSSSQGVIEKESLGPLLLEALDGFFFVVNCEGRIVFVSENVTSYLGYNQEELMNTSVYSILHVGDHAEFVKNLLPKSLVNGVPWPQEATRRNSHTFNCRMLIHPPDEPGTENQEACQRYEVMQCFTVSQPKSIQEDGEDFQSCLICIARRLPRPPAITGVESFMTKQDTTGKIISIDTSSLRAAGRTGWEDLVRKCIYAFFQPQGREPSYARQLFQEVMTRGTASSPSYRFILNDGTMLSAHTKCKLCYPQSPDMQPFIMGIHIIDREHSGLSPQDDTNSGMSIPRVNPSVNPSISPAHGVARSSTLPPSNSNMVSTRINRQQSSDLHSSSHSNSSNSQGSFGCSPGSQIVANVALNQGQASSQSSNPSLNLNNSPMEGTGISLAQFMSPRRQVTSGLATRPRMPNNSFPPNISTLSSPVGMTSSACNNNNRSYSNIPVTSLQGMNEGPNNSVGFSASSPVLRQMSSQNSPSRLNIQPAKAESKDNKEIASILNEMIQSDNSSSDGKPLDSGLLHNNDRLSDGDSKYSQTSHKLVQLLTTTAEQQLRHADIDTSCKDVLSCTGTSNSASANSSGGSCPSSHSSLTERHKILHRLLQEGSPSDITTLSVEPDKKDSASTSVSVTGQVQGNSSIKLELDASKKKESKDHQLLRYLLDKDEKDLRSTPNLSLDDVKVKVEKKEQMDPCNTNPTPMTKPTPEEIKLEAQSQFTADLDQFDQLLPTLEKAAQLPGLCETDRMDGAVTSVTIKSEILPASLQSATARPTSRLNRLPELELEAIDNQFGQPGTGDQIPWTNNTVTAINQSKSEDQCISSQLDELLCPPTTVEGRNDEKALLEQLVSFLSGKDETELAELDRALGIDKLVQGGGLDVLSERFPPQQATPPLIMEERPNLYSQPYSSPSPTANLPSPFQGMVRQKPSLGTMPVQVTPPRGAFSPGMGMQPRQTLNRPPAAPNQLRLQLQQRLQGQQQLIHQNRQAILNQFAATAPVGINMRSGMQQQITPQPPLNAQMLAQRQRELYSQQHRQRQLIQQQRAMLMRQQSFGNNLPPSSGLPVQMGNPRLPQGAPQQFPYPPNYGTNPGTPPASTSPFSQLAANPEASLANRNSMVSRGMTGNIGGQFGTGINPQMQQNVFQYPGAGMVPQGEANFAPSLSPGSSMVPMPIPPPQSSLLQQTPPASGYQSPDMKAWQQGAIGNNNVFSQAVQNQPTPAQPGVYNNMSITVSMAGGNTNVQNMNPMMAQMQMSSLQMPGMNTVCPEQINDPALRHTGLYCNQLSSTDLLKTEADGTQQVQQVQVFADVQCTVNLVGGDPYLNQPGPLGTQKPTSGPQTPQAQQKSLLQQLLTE

Compound | inhibition [1] | inhibition [2]
COc1ccc(C(=O)c2c(C)c3ccccc3n2CC(O)CNC(C)C)cc1 (stereo not given) | -15.4% | -0.38%
O=C(COC(=O)C1CCN(c2ccc(C(F)(F)F)cn2)CC1)NCc1cccc(Cl)c1 | 1.02% | -3.36%
Cc1cc(C)n(-c2ccc(C(=O)Nc3ccc(S(=O)(=O)NCc4ccco4)cc3)cc2)n1 | -5.13% | 24.2%
Cn1c(N)c(C(=O)CSc2nn(-c3ccccc3)c(=S)s2)c(=O)n(C)c1=O | 8.31% | 17.7%
CCN(CC)CCNc1nc2cc(OC)c(OC)cc2c2nc(-c3ccccc3)nn12 | 9.19% | 33.3% (active)
COCCN(C(=O)C1=COCCO1)c1c(N)n(Cc2ccccc2)c(=O)[nH]c1=O | -12.3% | -15.5%
CSCCC(NC(=O)c1ccco1)C(=O)OCC(=O)N(Cc1ccccc1)C(C)(C)C (stereo not given) | -15.8% | -3.79%
O=c1cc(N2CCN(c3ccccc3Cl)CC2)[nH]c(=O)n1Cc1ccc(F)cc1 | -4.06% | 16.8%
CC(C)Cn1c(N)c(C(=O)COC(=O)c2cc3ccccc3cc2O)c(=O)n(C)c1=O | 14.6% | 8.44%
O=C(Nc1ccc(Cl)c(Cl)c1)c1cccc(S(=O)(=O)NCc2cccnc2)c1 | 6.28% | 25.9% (active)
Cc1cccc(C)c1NC(=O)C1(C)CCC(=O)N1c1cc(C(C)(C)C)nn1C (stereo not given) | -13.6% | -5.42%
COc1ccccc1NC(=O)CN(c1ccccc1)S(=O)(=O)c1ccccc1 | -16.7% | -7.82%
CN1CCN(c2ccc(CNS(=O)(=O)c3ccc(F)cc3Cl)cc2)CC1 | -2.89% | -5.39%
Cc1ccccc1CN1CCN(C(=O)CC(C)C)CC1 | -18.4% | -7.73%
N#Cc1ccc(Oc2ccc(C(F)(F)F)cc2NC(=O)c2ccc(F)cc2)cc1 | 6.71% | 1.11%
CCNC(=O)C1(C)CCCN(Cc2ccc3ccccc3c2Br)C1 (stereo not given) | 11% | 13.3%
COc1cc(C)c(/C=C(\C#N)C(=O)Nc2ccc(C)cc2)cc1C(C)C | -24% | 0.73%
CCOC(=O)C1=C(COC(=O)/C=C/c2ccc(OC)c(OC)c2)NC(=O)NC1C (stereo not given) | -16.4% | -2.04%
Cc1nn(-c2ccccc2)c(N2CCCC2)c1/C=N/NC(=S)Nc1ccc(F)cc1 | 3.12% | 0.35%
CC1CC(C)CN(c2ncc3c(n2)CC(c2ccc(Cl)cc2)CC3=O)C1 (stereo not given) | -7.75% | 3.59%
COc1ccc(-c2[nH]ncc2CN(C)Cc2nonc2C)c(OC)c1 | -25% | -13.1%
Cc1nnc(N2CCCC(C(=O)NCc3ccc(OC(C)C)cc3)C2)c2nn(-c3ccccc3)c(C)c12 (stereo not given) | -12.5% | -13.1%
CCN(CC)CCNC(=O)c1ccc(NC(=O)C2CCN(c3ncnc4sc(C)c(C)c34)CC2)cc1 | 24.3% | 17.3%
Cc1nc2ccccc2c(N)c1C(=O)/C=C/c1ccccc1 | 28.7% | 31.6% (active)

Compound | inhibition [1] | inhibition [2]
CCOC(=O)C(=O)NNc1ccc(F)cc1 | -25.9% | -4.08%
CCCCCCn1nc(C(=O)OCC(=O)c2c(N)n(C)c(=O)n(C)c2=O)c2ccccc2c1=O | -6.84% | -3.36%
COc1ccc(C(C(=O)NCC2CCCO2)N(Cc2cccs2)C(=O)c2snc(C(N)=O)c2N)cc1 (stereo not given) | -52.6% | -8.57%
COc1cc(-c2cnc3c(NC(C)=O)cc(-c4ccc(N5CCN(C)CC5)cc4)cn23)cc(OC)c1OC | -17.8% | -18.2%
CC1=C(C(=O)OCc2ccccc2)C(c2ccsc2)C(C#N)=C(N)O1 (stereo not given) | -1.74% | 3.63%
O=C(NCc1ccncc1)C1CCCN(S(=O)(=O)c2ccc(Br)cc2)C1 (stereo not given) | -1.35% | 14.6%
CCOc1ccc(NC(=O)CN(C)C(=O)C2CCN(c3ncnc4sc(C)c(C)c34)CC2)cc1OCC | 0.38% | 3.14%
O=C(NCc1ccccn1)c1ccc(OC2CCN(Cc3ccc(F)cc3F)CC2)cc1 | -0.3% | 3.5%
NS(=O)(=O)c1ccc(CCNC(=O)c2ccc(C#CC3(O)CCCCC3)cc2)cc1 | -44% | -3.61%
CCCn1ncc(/C=N/O)c1C | 12.8% | 25.9% (active)
COc1cc(S(=O)(=O)NCc2ccccc2Cl)ccc1-n1cnnn1 | -9.68% | -5.92%
CC(=O)c1cccc(NC(=O)c2ccc(CN3CCc4ccccc4C3)cc2)c1 | -1.99% | 9.39%
CCN1CCN(c2ccc(S(=O)(=O)N3CCOCC3)cc2NC(=O)c2cc(Cl)nc3ccccc23)CC1 | -18.2% | 1.55%
COc1ccc(S(=O)(=O)Nc2ccccc2C(=O)N2CCCC2)cc1OC | -5.26% | -1.42%
OC(CN1CCN(c2cccc(Cl)c2)CC1)c1ccccc1 (stereo not given) | -16.2% | -6.51%
CO/N=C/C(c1ccc(Cl)nc1)S(=O)(=O)c1ccccc1 (stereo not given) | -12.5% | -1.73%
COc1cc2c(cc1OC)C(NC(=O)C(F)(F)F)CNC2=O (stereo not given) | 45.5% | 22.3%
O=C(Nc1ccncc1)c1cccc(S(=O)(=O)N2CCc3ccccc32)c1 | -21.8% | 27.9% (active)
O=C(Cc1cccs1)N(CC1CCCO1)C1(C(=O)NC2CCCC2)CCCCC1 (stereo not given) | 3.51% | 17.6%
Cc1ccc2nc(NC(=O)CCCC(=O)O)sc2c1 | 45.4% | 37.5% (active)
CCCC(=O)N1CCCC(c2cc(C(=O)Nc3ccccc3)no2)C1 (stereo not given) | -49.1% | -30.6%
CCNC(=O)C1(C)CCN(C(=O)c2ccc(F)cc2Cl)C1 (stereo not given) | 4.79% | 3.22%
CC(=C\c1ccccc1)/C=C1/SC(=S)N(CCC(=O)O)C1=O | -20.4% | -5.15%
COc1cc(C(=O)NCCOc2cc(C)ccc2C(C)C)cc(OC)c1OC | -14.4% | 23.8%

Compound | inhibition [1] | inhibition [2]
Cc1ccc(S(=O)(=O)N2[C@@H](c3cccc(Cl)c3)C(C(=O)OC(C)(C)C)=CC[C@H]2c2ccc(C(C)C)cc2)cc1 | 0.74% | 11.2%
COc1ccc(CCNC(=O)C(=O)NCC2CCCN2S(=O)(=O)c2ccccc2)cc1OC (stereo not given) | -20.3% | -7.77%
COc1ccc(CNc2nc(C)cc(C)c2C#N)cc1 | -9.61% | -3.68%
c1ccc(-c2csc3ncnc(NCCN4CCOCC4)c23)cc1 | 27.7% | 22.6%
CC(C)(C)c1ccc(-c2cc(-c3ccccc3O)[nH]n2)cc1 | -42.5% | -28.4%
CC(CC(=O)Nc1ccc(Cl)c(S(=O)(=O)N2CCOCC2)c1)c1ccccc1 (stereo not given) | 1.13% | 38.6% (active)
CN(C(=O)COC(=O)c1ccc2[nH]c3c(c2c1)CCCC3)C1CCS(=O)(=O)C1 (stereo not given) | -0.53% | -0.75%
Cc1c(C)n2c(SCC(=O)NCc3ccc4c(c3)OCO4)nnc2[nH]c1=O | -1.32% | -7.94%
Clc1ccc(C2NCCc3sccc32)cc1 (stereo not given) | -22% | 8.67%
O=C(NCCS(=O)(=O)N1CCN(c2cccc(Cl)c2)CC1)C1CC1 | -3.41% | 18.9%
NC(CO)C(=O)NNCc1ccc(O)c(O)c1O (stereo not given) | -18.8% | -2.94%
CS(=O)(=O)c1ccc(C(=O)OCC(=O)NC(=O)Cc2ccccc2)cc1 | -5.88% | -3.13%
CC(Oc1ccccc1F)C(=O)NNC(=O)CC(C)c1ccccc1 (stereo not given) | 12.4% | 2.31%
Cc1ccc(-c2nc(-c3ccccc3)no2)c(Cl)c1 | -51.6% | -16.6%
COC(=O)c1ccc2c(c1)NC(=O)c1ccccc1S2 | -8.66% | -1.54%
COc1cc(NC(=O)c2cccc3c(-c4cnn(C)c4)coc23)cc(OC)c1OC | -26.3% | -0.35%
CC(C)OCCCn1c(=O)c2ccccc2n2c(CCC(=O)N3CCN(c4ccccn4)CC3)nnc12 | -22.8% | -9.58%
O=C(Nc1ccc(Cc2ccncc2)cc1)c1ccc(S(=O)(=O)N2CCOCC2)cc1 | -12.7% | 9.65%
CNc1snc(C)c1C(=O)OCC(=O)Nc1ccc(C)cc1F | 3.09% | -1.51%
Cc1csc(N=Cc2ccc([N+](=O)[O-])o2)n1 | 30.6% | 32.2% (active)
CN(CC(=O)Nc1ccc(Cl)c(C(F)(F)F)c1)C(=O)C1CC(=O)N(c2ccc3c(c2)OCCO3)C1 (stereo not given) | 17.4% | 14%
CN(C)S(=O)(=O)c1ccc(Cl)c(NC(=O)CN2C(=O)NC(C)(C3CC3)C2=O)c1 (stereo not given) | -2.39% | -2.88%
